Data published in PubChem BioAssay (NCI).
About 83,000 compounds went through this panel and 20% of them were active in at least one assay; those are over-represented in the sample as a whole.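 Each cell line was grown in a 96-well plate and treated with one concentration of compound for 48 hours. Values below 10 were considered active.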 A number with no mark means an inactive call. Active and inactive are the calls of the source.

system: IGROV1 ovarian; assay: NCI-60 one-dose screen, 48 h (100 = growth as untreated, 0 = no growth, -100 = all killed); conditions: 10 µM unless noted

Row | Compound | growth
1 | c1c[nH]c(CNC2CCCCC2)c1 | 107%
2 | COc1ccc2c(c1)CCCN2c1c2ccccc2nc2ccccc12 | 32.7%
3 | CC/C=C/C/C=C/C/C=C/C/C=C/C/C=C/C/C=C/CCC(=O)Nc1ccn([C@@H]2O[C@H](CO)[C@@H](O)C2(F)F)c(=O)n1 | 57.5%
4 | Cc1ccc2nc(NC(=O)CSc3nc(-c4ccccc4)c(C#N)c(=O)n3Cc3ccccc3)sc2c1 | 78%
5 | NNC(=O)c1nc(N)n(-c2ccc(S(N)(=O)=O)cc2)n1 | 103%
6 | O=C(CC(SCc1ccccc1)c1ccccc1)c1ccccc1 (configuration not stated) | 91.4%
7 | COC1=C(OC)C(=O)C(OC)=C(OC)C1=O | 101%
8 | COC(=O)CCC1=C(C)C2=NC1=CC1=NC(=CC3=NC(=Cc4[nH]c(/c(=C(/C)O)c4C)=C2)C(C(C)=O)=C3C)C(C)=C1CCC(=O)OC | 108%
9 | CC1=CN2C(=O)C3C4=C(CCCC4)SC3N=C2CN1c1c(C)cccc1C (configuration not stated) | 107%
10 | O=C(Nc1cccc(Oc2nnc(Cl)c3ccccc23)c1)Nc1ccc(Cl)c(C(F)(F)F)c1 | -16.8% (active)
11 | CN1CCN(CCCOc2ccc3nc(Nc4ccc(F)c(F)c4)ccc3c2)CC1 | 58.9%
12 | COc1ccccc1NC(=O)N/C(N)=N/c1nc2ccccc2s1 | 21.8%
13 | Cc1ccc(Nc2nc(N)nc(CSCC(=O)NN)n2)cc1 | 99.5%
14 | CC1CC(C(C)(C)C)C(=O)C(C(C)(C)C)C1 (configuration not stated) | 126%
15 | O=C(O)c1ccc2c(c1Cl)C(=O)c1ccccc1C2=O | 167%
16 | N=c1sc(Cc2ccc(Cl)cc2)cn1CC(=O)c1ccc(F)cc1 | 78.2%
17 | CCCCn1c(=O)c2c(nc3n2CCCN3CCc2ccc(OCC(=O)NCCN(CC)CC)cc2)n(CCCC)c1=O | 59.3%
18 | COc1ccc(NC(=O)c2nc(-c3cc(OC)c(OC)c(OC)c3)n(-c3cccc4ccccc34)n2)cc1OC | 22.9%
19 | O=C1CCc2c(sc3[nH]c(=S)n(-c4ccc(OC(F)(F)F)cc4)c(=O)c23)C1 | 55.6%

Row | Compound | growth
20 | C[C@@]1(CCC#N)[C@H]2CC[C@@H]3[C@H]4[C@H](C(=O)/C=C/c5cccnc5)CC[C@]4(C#N)CC[C@@]3(C)[C@]2(C)CC[C@H]1C(=O)/C=C/c1cccnc1 | 45.7%
21 | Cc1c(C)c2c(c(C)c1OCC(=O)O)CC[C@@](C)(CCC[C@@H](C)CCC[C@@H](C)CCCC(C)C)O2 | 1.82% [50 µM] (active)
22 | O=C(NCCCNc1cc(-c2cn(-c3ccccc3)nc2-c2cccc(O)c2)ccn1)c1ccc(F)cc1 | 45.8%
23 | Cn1c(-c2c(N)n(Cc3ccc(C(F)(F)F)cc3)c3nc(C#N)c(C#N)nc23)nc2ccccc21 | 16.9%
24 | Nc1nc(N)c2c(n1)NC(c1ccccc1)C1CCc3ccccc3C1=N2 (configuration not stated) | 92.2%
25 | COc1ccc2[nH]c(O)c(/C=c3/cc4c(c(-c5cc(OC)c(OC)c(OC)c5)n3)=Nc3ccccc3-4)c2c1 | 85.8%
26 | CCOC(=O)c1c2ncccc2n2c(=O)n(-c3ccccc3C)nnc12 | 63.9%
27 | COc1cccc(C(=O)NCCCNc2cc(-c3cn(-c4ccccc4)nc3-c3cccc(OC)c3)ccn2)c1 | 58.9%
28 | N[C@@H](CCCCNCC(=O)O)C(=O)O | 108%
29 | CC(CCc1ccc(Cl)c(Cl)c1)NCc1ccc(C(C)(C)C)cc1 (configuration not stated) | 90.3%
30 | O=Cc1ccc(O)c2ncccc12 | 4% (active)
31 | CCCCOc1nc2ccccc2cc1C1CNC(=O)c2ccccc2N1 (configuration not stated) | 38%
32 | COc1ccc2occ(C3=C(c4c[nH]c5ccccc45)C(=O)N(O)C3=O)c2c1 | 91.3%
33 | N#CC1=C(NC=O)Oc2c(ccc3ccccc23)C1c1ccccc1 (configuration not stated) | 38.6%
34 | Fc1c[c-]c(-c2ccccn2)c(F)c1.[CH3-].[Pt+2].c1ccc(P(C[PH+](c2ccccc2)c2ccccc2)c2ccccc2)cc1 | -22.2% (active)
35 | N=C1C(c2nc(-c3ccc(Br)cc3)cs2)=C(O)CN1CC1CCCO1 (configuration not stated) | 46.2%
36 | NS(=O)(=O)c1cnccc1Sc1ccncc1S(N)(=O)=O | 6.71% (active)
37 | N#Cc1c(-c2ccccn2)[nH]c(=S)[nH]c1=O | 110%
